PubChem BioAssay AID504834 (National Center for Advancing Translational Sciences (NCATS), 2011)
In all, about 320,000 compounds went through this assay and about 22,000 (6.9%) were called active. A call without a number means that no potency is given here. Inconclusive results (about 27%) are left out. This is one part of a sample in which actives are shown more often than they occur. The call rests on the fitted dose curve; in most records, active means well fitted inhibition curve with a large enough effect; inconclusive means small, poorly fitted or top-dose-only effect, or another doubt; inactive means no such curve, though single readings can be large or run the other way.

Test: Primary qHTS for delayed death inhibitors of the malarial parasite plastid, 96 hour incubation
Details: P. falciparum luciferase reporter growth; series mostly up to 28.7 µM
Method in brief: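 Luminescence readout: decreased luciferase signal marks inhibited growth of reporter-expressing P. falciparum in infected red cells (2% hematocrit, 0.05% parasitemia final), exposed to compound two generations (96 h, 37 C, 5% CO2).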
Potency means the concentration at half of the fitted maximal effect.

| SMILES | Potency |
| --- | --- |
| COc1ccc(C2/C=C\CN(S(=O)(=O)c3cccs3)CC(=O)N2Cc2ccc(F)cc2)cc1 (stereo unspecified) | 10.4 µM (active) |
| O=c1cc(N2CCN(Cc3ccccc3)CC2)c(-c2ccccc2)n[nH]1 | inactive |
| CCOC(=O)N1CCN(CCC(=O)Nc2ccccc2)CC1 | inactive |
| Cc1cc(C)nc(SCc2ccccc2C#N)n1 | inactive |
| COc1ccc(OC)c(/C(C)=N\NC(=O)c2cc3cc(Cl)ccc3n2C)c1 | inactive |
| COc1cccc2c(=O)n(CC(=O)N3CCCCCC3)ccc12 | inactive |
| O=C(Cc1cccs1)NCc1cccc(C(F)(F)F)c1 | inactive |
| O=C(c1cc2nc(-c3ccccc3)cc(-c3ccccc3)n2n1)N1CCC2(CC1)OCCO2 | inactive |
| CCNc1ccc(C(=O)OCC(=O)N2c3ccccc3NC(=O)C2(C)C)cc1[N+](=O)[O-] | 9.28 µM (active) |
| O=C(/C=C\c1cn(-c2ccccc2)nc1-c1cccs1)N1CCOCC1 | 10.4 µM (active) |
| CC(C)[C@H](NC(=O)N1CCn2c1nc1ccccc12)C(=O)NCc1ccc2c(c1)OCO2 | inactive |
| CCOC(=O)c1cc2c(n(-c3ccc(C)cc3)c1=O)CCCC2=O | inactive |
| CN(CC(=O)Nc1ccc(F)cc1)CC(=O)Nc1ccc(Cl)c(S(=O)(=O)N2CCOCC2)c1 | inactive |
| CN(C)/N=C/c1cn(-c2ccccc2)nc1-c1cccnc1 | inactive |
| CCC(C(=O)NC1CCCC1)N(C(=O)Cn1nnc(-c2ccc(C)o2)n1)c1ccc(OC)c(OC)c1 (stereo unspecified) | inactive |
| CCC(C(=O)OCCN(CC)CC)c1ccccc1 (stereo unspecified) | inactive |
| COc1cc(Nc2nc3ccc(Cl)cc3n3cnnc23)cc(OC)c1OC | inactive |
| Cc1ccc(S(=O)(=O)Nc2nc(CN3CCOCC3)nc3sc(C)c(C)c23)cc1 | inactive |
| Cc1ccc(CNC(=O)C2CCN(S(=O)(=O)c3ccc4nc5c(c(C(=O)O)c4c3)CC(C)CC5)CC2)cc1 (stereo unspecified) | inactive |
| Cc1ccc(C(=O)OCC(=O)N2CC(C)CC(C)C2)cc1S(=O)(=O)N1CCCCC1 (stereo unspecified) | inactive |
| COc1c(O)ccc2c1-c1c3c(cc4c1C(C2)N(C)CC4)OCO3 (stereo unspecified) | inactive |
| Cc1ccc(S(=O)(=O)N2CC(O)C[C@H]2C(=O)OCC(=O)Nc2ccc(N3CCOCC3)cc2)cc1C (stereo partly specified) | inactive |
| COCCN1C(=O)C(=O)/C(=C(/O)c2ccc(S(=O)(=O)N3CCOCC3)cc2)C1c1ccc(OC)c(OC)c1 (stereo unspecified) | inactive |
| Cc1ccc(C(=O)NC2CCCC(C)C2C)cc1S(=O)(=O)N1CCCCC1 (stereo unspecified) | 14.7 µM (active) |
| Cc1ccc2nc(SCC(=O)Nc3cccc4ccccc34)nc(=O)n2c1 | inactive |
| COc1ccc(NS(=O)(=O)c2cccc3nsnc23)cc1Cl | inactive |

| SMILES | Potency |
| --- | --- |
| Cc1nc(COc2cc3oc(=O)cc(C)c3cc2Cl)cs1 | inactive |
| COC(=O)c1sccc1NC(=O)COc1ccc(Cl)cc1 | inactive |
| COc1ccccc1CNS(=O)(=O)c1ccc(C)cc1 | inactive |
| COCCNC(=O)C(OC(=O)c1cccs1)c1ccc(F)cc1 (stereo unspecified) | 13.1 µM (active) |
| O=C(COC(=O)c1ccc(O)cc1O)NNC(=O)c1cccs1 | inactive |
| C/C(=N/NC(=O)c1ccc(Br)o1)c1ccc(C)o1 | inactive |
| CCCCn1c(N)c(N(CC(C)C)C(=O)c2ccc(-n3c(C)ccc3C)cc2)c(=O)[nH]c1=O | inactive |
| O=C(CSc1nnc(-c2ccccn2)n1-c1ccccc1)Nc1ccc2c(c1)OCO2 | inactive |
| CCCCNC(=O)C1(O)c2ccccc2NC(=O)N1c1ccc(Cl)cc1 (stereo unspecified) | inactive |
| COc1ccc(N(CC(=O)NCC2CCCO2)C(=O)CCC(=O)Nc2nccs2)c(OC)c1 (stereo unspecified) | inactive |
| O=C(Nc1ccccc1)c1ccc(NC(=O)c2cccs2)cc1 | inactive |
| COc1ccc(C2=NN(C(=O)CCC(=O)O)C(c3cccs3)C2)cc1OC (stereo unspecified) | inactive |
| CS(=O)(=O)N1CCN(c2ccc(C(=O)NC3C4CC5CC(C4)CC3C5)cc2[N+](=O)[O-])CC1 (stereo unspecified) | 9.28 µM (active) |
| CN(C)C(CNC(=O)c1cccc(S(=O)(=O)Nc2ccc(Br)cc2)c1)c1ccco1 (stereo unspecified) | inactive |
| CC1(C)CC(=O)C(CC(=O)N2CCC(Cc3ccccc3)CC2)C(=O)C1 | inactive |
| O=C(NCCSCc1ccccc1)c1ccc(Cl)c(S(=O)(=O)N2CCOCC2)c1 | 11.7 µM (active) |
| COc1cc(Cn2c(N)c(C(=O)NCc3ccco3)c3nc4ccccc4nc32)cc(OC)c1OC | 1.65 µM (active) |
| O=c1cc(-c2ccccc2)nc(N2CCCCC2)[nH]1 | inactive |
| Cc1c2cnn(-c3ccccc3)c(=O)c2c(C)n1CCCC(=O)N1CCN(C)CC1 | 13.1 µM (active) |
| COc1ccccc1-n1c(-c2cc(-c3ccco3)[nH]n2)n[nH]c1=S | inactive |
| C=CCOc1ccc(/C=C/C(=O)OCC(=O)NC(C)c2ccc(F)cc2)cc1 (stereo unspecified) | inactive |
| COc1ccc(OC)c(NC(=S)N2CCc3ccccc3C2)c1 | 4.15 µM (active) |
| N=c1c2c3c(sc2ncn1N)CCCCC3 | 3.7 µM (active) |
| CCOC(=O)c1cnc(SC)nc1Sc1ccc(Cl)cc1Cl | 9.28 µM (active) |
| Cc1ccc(C)c(NC(=O)CN(C)C(=O)c2ccc3ncsc3c2)c1 | inactive |
| CC(C)Sc1ncnc2c1cnn2-c1ccccc1 | inactive |

| SMILES | Potency |
| --- | --- |
| Cc1cn([C@H]2CC(F)[C@@H](CO)O2)c(=O)[nH]c1=O (stereo partly specified) | inactive |
| COCC(=O)N1CCc2ccc(NC(=O)c3ccccc3Cl)cc2C1 | inactive |
| CCCc1ccc(OCC(O)CN2CCN(C(=O)OCC)CC2)cc1 (stereo unspecified) | inactive |
| CCOC(=O)c1cc(NC(=O)SCC(=O)O)c(C)nc1C | 7.38 µM (active) |
| O=C(NCCCN1CCOCC1)c1ccc(N2CCCC2)c([N+](=O)[O-])c1 | inactive |
| CC(OC(=O)CCC(=O)c1ccccc1)C(=O)Nc1ccc(F)cc1 (stereo unspecified) | inactive |
| Cc1ccc(C)c(C(=O)COC(=O)Cn2[nH]c(=O)c3ccccc3c2=O)c1 | inactive |
| OCCN1CCN(c2nnc(-c3ccccc3)c3ccccc23)CC1 | inactive |
| O=C(CCC1CCN(C(=O)c2cccc(Cl)c2F)CC1)Nc1ccccc1 | inactive |
| CC(C)(C)c1ccc(C(CC(=O)O)NS(=O)(=O)Cc2ccccc2)cc1 (stereo unspecified) | inactive |
| O=C(O[C@H]1[C@H](Cc2ccccc2)NS(=O)(=O)[C@H]2C[C@@H]3C=C[C@]12O3)c1ccc([N+](=O)[O-])cc1 | inactive |
| COc1cc([N+](=O)[O-])cc([N+](=O)[O-])c1NC(=O)N1CCOCC1 | inactive |
| COc1ccc(NC(=O)CC(NC(C)c2ccccc2)C(=O)O)cc1 (stereo unspecified) | inactive |
| COc1ccccc1CNC(=O)COC(=O)CNS(=O)(=O)c1ccc(NC(C)=O)cc1 | inactive |
| CCOC(=O)CSc1nc2sc3c(c2c(=O)[nH]1)CC(C)(C)OC3 | inactive |
| COc1ccc(COC(=O)NC(C(=O)O)c2ccccc2)cc1 (stereo unspecified) | inactive |
| O=C(O)c1ccc(OCC2CCCO2)cc1 (stereo unspecified) | inactive |
| CC1(C(=O)OCC(=O)Nc2ncc(Cl)cc2Cl)CC1(Cl)Cl (stereo unspecified) | inactive |
| O=[N+]([O-])c1ccc(N2CCN(CC(O)COc3ccccc3)CC2)cc1 (stereo unspecified) | inactive |
| CCOc1ccc(CCNC(=O)Nc2ccccc2)cc1OCC | inactive |
| O=C(O)/C=C/c1ccc(OCCCF)cc1 | inactive |
| COC(=O)c1ccc(NC(=O)c2cc3c(CO)cnc(C)c3oc2=Nc2cccc(C(N)=O)c2)cc1 | inactive |
| Cc1[nH]c2ccccc2c1C(=O)CN1CC(C)CC(C)C1 (stereo unspecified) | inactive |
| CCOCCCN(C(=O)Cn1nnc(-c2ccc(OC)c(OC)c2)n1)C(CC)C(=O)NC1CCCC1 (stereo unspecified) | inactive |
| Cc1ccc(CNC(=O)CC(NC(=O)c2ccccc2)c2ccccc2)cc1 (stereo unspecified) | inactive |
| Cc1cccc(C)c1NC(=S)N1CCCCCC1 | inactive |

| SMILES | Potency |
| --- | --- |
| COc1ccc(C(C)C)cc1S(=O)(=O)Nc1ncn[nH]1 | inactive |
| O=C(CSC1=Nc2ccccc2C2=NC(CC(=O)NCc3ccco3)C(=O)N12)NCc1ccco1 (stereo unspecified) | 1.85 µM (active) |
| CCC(C)NC(=O)C1CCC(=O)N1Cc1ccc(C)cc1 (stereo unspecified) | 11.7 µM (active) |
| O=C(CC1(O)C(=O)N(CN2CCOCC2)c2ccccc21)c1ccccc1 (stereo unspecified) | inactive |
| Cc1ccc(-n2nc(C)c(C(=O)O)c2-n2cccc2)cc1 | inactive |
| N#Cc1cccc(CN2CCC(=O)N(CCO)CC2)c1 | inactive |
| NC(=O)C1CCN(CC(O)CSc2ccc(F)cc2)CC1 (stereo unspecified) | inactive |
| CCS(=O)(=O)N1CCN(C(=O)c2cccs2)CC1 | 4.65 µM (active) |
| O=C(NCc1cccc(Cl)c1)C1CCC(=O)N(C2CC2)C1 (stereo unspecified) | inactive |
| COc1cc2cc(C(=O)N/N=C/c3cccc(OC)c3OC)[nH]c2cc1OC | inactive |
| CCc1ccc(Nc2n[n+](-c3ccccc3)c(-c3cccc(Cl)c3Cl)s2)cc1 | 3.7 µM (active) |
| CC(C)c1ccc(OCC(O)CN2CCN(c3ccccn3)CC2)cc1 (stereo unspecified) | inactive |
| O=C(Nc1n[nH]c(C(F)(F)F)n1)c1cccs1 | inactive |
| CN(C)C(=O)CCC(=O)N1CCCCC1C(=O)Nc1ccc(Oc2ccccc2F)cc1 (stereo unspecified) | inactive |
| CCCc1nnc(SCC(=O)Nc2ccc(C(=O)OCC)cc2)o1 | 0.147 µM (active) |
| COc1ccc(CCNC2=CC(=O)CC(C)(C)C2)cc1 | inactive |
| O=C(NCc1cccnc1)c1cc(S(=O)(=O)N2CCOCC2)c(Cl)cc1Cl | inactive |
| CSc1ccc(S(=O)(=O)NCC(=O)OCC(=O)NC2(C#N)CCCCC2)cc1[N+](=O)[O-] | inactive |
| Cc1ccccc1OCCC(=O)OCC(=O)NCCc1ccc(S(N)(=O)=O)cc1 | inactive |
| CCc1c(C)sc(NC(=O)/C=C/c2ccc3c(c2)OCO3)c1C(=O)OC | inactive |
| CCN1C(=O)c2cccc3c(S(=O)(=O)Nc4ccccc4O)ccc1c23 | inactive |
| CCc1ccc2c(c1)C(c1ccc([N+](=O)[O-])cc1)=NNC(c1ccccc1)=N2 | inactive |
| COc1cc(C(=O)N/C(=C\c2cn(C)c3ccccc23)C(=O)N2CCOCC2)cc(OC)c1OC | inactive |
